In the supplement of paper PMC9694430:

Experiments:
Test in all cases: thermal shift delta Tm vs DMSO control; higher = stronger stabilization (binding)
Details in all cases: 12.5 µM; protein concentration 2 µM
[1] = test system: LOC_OS01G57100-cb003
Method in brief: (§1)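 Compounds dissolved in DMSO were added to purified rice kinase domain constructs, which had been expressed in E. coli, for differential scanning fluorimetry. Each well held 19.5 μl of 2 μM kinase in 100 mM potassium phosphate pH 7.5, 150 mM NaCl, 10% glycerol and 5 × SYPRO Orange. Fluorescence was followed from 25°C to 95°C at a rate of 0.05°C/s. Shifts in Boltzmann-fitted melting temperature are triplicate means relative to DMSO-only protein.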

[2] = test system: LOC_OS01G60330-cb001
Method in brief: as §1

[3] = test system: LOC_OS01G60700-cb002
Method in brief: as §1

[4] = test system: LOC_OS01G63280-cb003
Method in brief: as §1

[5] = test system: LOC_OS01G67340-cb003
Method in brief: as §1

[6] = test system: LOC_OS01G70970-cb002
Method in brief: as §1

[7] = test system: LOC_OS02G07810-cb001
Method in brief: as §1

[8] = test system: LOC_OS02G08530-cb003
Method in brief: as §1

[9] = test system: LOC_OS02G14120-cb001
Method in brief: as §1

[10] = test system: LOC_OS02G17970-cb001
Method in brief: as §1

[11] = test system: LOC_OS02G45750-cb003
Method in brief: as §1

[12] = test system: LOC_OS02G54510-cb004
Method in brief: as §1

[13] = test system: LOC_OS03G04050-cb001
Method in brief: as §1

[14] = test system: LOC_OS03G12390-cb001
Method in brief: as §1

[15] = test system: LOC_OS03G27990-cb004
Method in brief: as §1

[16] = test system: LOC_OS03G50450-cb001
Method in brief: as §1

[17] = test system: LOC_OS03G50810-cb003
Method in brief: as §1

[18] = test system: LOC_OS04G35114-cb001
Method in brief: as §1

[19] = test system: T1, LOC_OS04G38480-cb003
T1 sequence (whole entry): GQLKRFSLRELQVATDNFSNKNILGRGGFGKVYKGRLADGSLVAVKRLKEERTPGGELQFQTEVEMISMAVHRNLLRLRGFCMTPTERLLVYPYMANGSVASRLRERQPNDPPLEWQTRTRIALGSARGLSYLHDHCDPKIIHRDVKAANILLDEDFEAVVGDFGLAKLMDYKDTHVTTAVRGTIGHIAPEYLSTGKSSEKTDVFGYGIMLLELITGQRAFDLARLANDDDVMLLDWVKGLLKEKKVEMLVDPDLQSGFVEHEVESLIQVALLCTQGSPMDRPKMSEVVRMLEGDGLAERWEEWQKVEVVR
Method in brief: as §1

[20] = test system: T2, LOC_OS04G41100-cb001
T2 sequence (whole entry): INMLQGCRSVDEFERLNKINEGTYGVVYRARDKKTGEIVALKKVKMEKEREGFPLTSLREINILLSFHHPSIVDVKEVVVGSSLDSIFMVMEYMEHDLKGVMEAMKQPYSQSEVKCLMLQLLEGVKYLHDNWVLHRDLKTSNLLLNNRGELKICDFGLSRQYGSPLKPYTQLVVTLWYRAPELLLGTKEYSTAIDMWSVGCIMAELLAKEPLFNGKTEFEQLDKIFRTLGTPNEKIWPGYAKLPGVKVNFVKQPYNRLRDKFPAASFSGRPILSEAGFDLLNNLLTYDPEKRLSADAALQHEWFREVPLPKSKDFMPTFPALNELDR
Method in brief: as §1

Compound | thermal shift delta Tm [1] | thermal shift delta Tm [2] | thermal shift delta Tm [3] | thermal shift delta Tm [4] | thermal shift delta Tm [5] | thermal shift delta Tm [6] | thermal shift delta Tm [7] | thermal shift delta Tm [8] | thermal shift delta Tm [9] | thermal shift delta Tm [10] | thermal shift delta Tm [11] | thermal shift delta Tm [12] | thermal shift delta Tm [13] | thermal shift delta Tm [14] | thermal shift delta Tm [15] | thermal shift delta Tm [16] | thermal shift delta Tm [17] | thermal shift delta Tm [18] | thermal shift delta Tm [19] | thermal shift delta Tm [20]
CNC(=O)c1ccccc1Nc1nc(Nc2ccc(N3CCOCC3)cc2OC)ncc1Cl | 2.81 °C | 0.04 °C | 1.25 °C | 0.09 °C | 0.32 °C | 2.69 °C | 0.19 °C | 4.3 °C | 5.33 °C | 1.35 °C | 1.17 °C | -0.15 °C | 0.35 °C | 4.35 °C | 0.45 °C | 0.26 °C | 2.21 °C | 2.54 °C | 1.62 °C | 0.51 °C
Cc1c(Cn2c(C)nc3c(C(=O)O)cc(N4CCOCC4)cc32)cccc1C(F)(F)F | 1.01 °C | 0.83 °C | 0.4 °C | -0.3 °C | 0.23 °C | 0.27 °C | 0.73 °C | 0.55 °C | -0.38 °C | 0.26 °C | 0.34 °C | 0.11 °C | 0.14 °C | -0.17 °C | 0.07 °C | 0.48 °C | 0.29 °C | 0.99 °C | 0.75 °C | 0.4 °C
N#Cc1ccc2ncnc(NCCc3ccccc3)c2c1 [Senexin A] | -0.12 °C | 0.74 °C | -0.36 °C | 0.25 °C | 0.38 °C | 0.3 °C | -0.71 °C | 2.47 °C | 2.47 °C | 0.28 °C | 1.15 °C | 0.03 °C | 0.34 °C | 1.84 °C | 0.37 °C | 0.68 °C | 0.83 °C | 1.3 °C | 1.69 °C | 0.25 °C
COc1nccnc1NS(=O)(=O)c1ccc(NC(=O)/C=C/c2ccc([N+](=O)[O-])s2)cc1 [Necrosulfonamide] | -1.39 °C | 1.46 °C | 1.17 °C | 0.16 °C | 0.36 °C | -0.61 °C | 1.4 °C | 0.83 °C | -0.66 °C | 2.48 °C | -0.78 °C | 0.22 °C | 0.43 °C | -0.66 °C | 1.32 °C | -0.09 °C | 0.29 °C | 1.14 °C | 0.24 °C | -0.12 °C
COc1ccc2[nH]cc(/C=C3\C(=O)Nc4ccc(NC(=O)CCN5CCCCC5)cc43)c2c1 | 0.21 °C | 1.51 °C | 1.62 °C | 1.06 °C | 1.09 °C | 0.85 °C | 0.83 °C | 1.82 °C | 1.59 °C | 1.88 °C | 4.5 °C | 0.79 °C | 0.56 °C | 1.22 °C | 1.19 °C | 0.34 °C | 3.45 °C | 5.49 °C | 2.41 °C | 0.9 °C
Cn1cnc(N)c2ncnc1-2 [3-Methyladenine (3-MA)] | 1.89 °C | 1.27 °C | 0.77 °C | 0.22 °C | -0.29 °C | 0.22 °C | 0.96 °C | 1.08 °C | 0.61 °C | 0.34 °C | 0.36 °C | 0.39 °C | 0.47 °C | -0.25 °C | 0.15 °C | 0.39 °C | 0.4 °C | 0.91 °C | 1.15 °C | 0.12 °C
Cc1nc(N)sc1-c1ccnc(Nc2ccc(N3CCOCC3)cc2)n1 | 1.88 °C | 3.15 °C | 0.88 °C | 0.17 °C | -0.01 °C | 1.58 °C | 0.79 °C | 2.22 °C | 8.9 °C | -0.16 °C | 3.37 °C | 1.11 °C | 0.62 °C | 3.79 °C | 1.2 °C | 1.67 °C | 2.84 °C | 5.04 °C | 2.31 °C | 1.72 °C
Cc1[nH]c(/C=C2\C(=O)Nc3ccc(S(=O)(=O)Cc4c(Cl)cccc4Cl)cc32)c(C)c1C(=O)N1CCC[C@@H]1CN1CCCC1 | 1.04 °C | 1.52 °C | 0.53 °C | 0.78 °C | 0.73 °C | 0.57 °C | 0.8 °C | 3.7 °C | 7.86 °C | 0.39 °C | 0 °C | 0.51 °C | 0.3 °C | 4.07 °C | 0.43 °C | 0.47 °C | 0 °C | 7.26 °C | 2.55 °C | 0.74 °C
Nc1[nH]nc2nnc(-c3c(-c4ccccc4)nn4ccccc34)cc12 | 1.13 °C | 1.24 °C | 0.92 °C | 0.4 °C | 0.72 °C | 0.68 °C | -0.25 °C | 2.11 °C | 0.36 °C | 0.87 °C | 1.41 °C | 0.54 °C | 0.66 °C | 1.36 °C | 0.56 °C | 1.03 °C | 0.41 °C | 1.11 °C | 0.15 °C | 0.75 °C
FC(F)(F)c1ccc(CNc2ccc(Cc3c[nH]c4ncc(Cl)cc34)cn2)cn1 [Pexidartinib (PLX3397)] | 1.87 °C | 3.92 °C | 0.67 °C | 2.9 °C | 3.78 °C | 2.89 °C | 1.03 °C | 3.22 °C | 9.87 °C | 2.01 °C | 6.87 °C | 0.69 °C | 0.27 °C | 2.08 °C | 0.52 °C | 0.54 °C | 1.63 °C | 9.82 °C | 4.16 °C | 0.51 °C
C=CC(=O)N[C@H]1CCOC[C@H]1Nc1ncc2cc(-c3c(Cl)c(OC)cc(OC)c3Cl)ccc2n1 | 2.49 °C | -0.43 °C | -0.29 °C | -0.43 °C | -0.17 °C | -0.04 °C | -1.01 °C | 0.62 °C | 0.55 °C | -0.41 °C | 1.19 °C | -0.3 °C | 0.08 °C | -0.37 °C | -0.08 °C | 0.02 °C | -0.2 °C | 0.09 °C | 0.04 °C | 0.17 °C
COc1cc(OC)c(C=C2C(=O)Nc3ccccc32)c(OC)c1 | 1.44 °C | 0.76 °C | 0.97 °C | -0.13 °C | 0.36 °C | 0.32 °C | 0.32 °C | 0.7 °C | 0.94 °C | 0.65 °C | -0.14 °C | 0.07 °C | -0.08 °C | -0.35 °C | 0.05 °C | -0.29 °C | -0.06 °C | 0.7 °C | 0.58 °C | 0.2 °C
